The source of these data is the supplement of paper PMC10646978.

Molecules are shown by their SMILES. ± gives the standard deviation.

Holding throughout (details): modulator concentration 10 µM
Test [1] deals with RAW-Dual (murine macrophage reporter line). Put plainly: NF-kB reporter (SEAP) activity fold change vs agonist alone; higher = enhanced NF-kB activity. The method, boiled down:
(§1)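 Compound reached 10 μM final in each well by pin transfer, onto RAW-Dual murine macrophage reporter cells seeded at 50 000 per well in 384-well plates. After 1 hour at 37 °C, the cells were stimulated overnight with a PRR agonist. SEAP in the supernatant was read with QUANTI-Blue at 620 nm absorbance for NF-κB, and Lucia luciferase was read with QUANTI-Luc luminescence for IRF. Each signal was turned into fold change against the mean agonist-only control on the same plate, and two replicate plates were averaged with propagated errors.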

Test [2] has the same test system. Put plainly: IRF reporter (Lucia luciferase) activity fold change vs agonist alone; higher = enhanced IRF activity. The method, boiled down: as §1
Test [3] has the same test system. The experiment in a line: viability score (confluency relative to resting cells, overnight) (fraction); higher = more viable, active = viable (0.7 or more). The method, boiled down:
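RAW-Dual macrophages in 384-well plates were treated overnight with compound at 10 μM final. IncuCyte imaging recorded confluency, and IncuCyte software built two confluency masks across every imaged well. The viability score expresses confluency relative to resting cells and was judged against a cutoff, which a compound met only if both masks exceeded 70% of resting cells.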

Setting [4] is: agonist: CpG ODN 1826 0.5 ug/mL.

In the case of `O=C(c1csc(-c2ccccc2)n1)N1CCCN(C2CCC2)CC1`, the NF-kB reporter in test [1] (setting [4]) was found to be 0.763 ± 0.041; in test [1] (agonist: LPS 0.1 ug/mL) it was 1.17 ± 0.094; in test [1] (agonist: MPLA […]), 0.937 ± 0.063. The IRF reporter worked out at 0.927 ± 0.081 in test [2] (agonist: 3'3'-cGAMP 10 ug/mL), 1.19 ± 0.13 in test [2] (agonist: LPS 0.1 ug/mL) and 1.24 ± 0.12 in test [2] (agonist: MPLA […]). In addition, the viability score in test [3] is 1.01 (active).
With `COc1ccc(NC(=O)CN(c2ccc(C)c(C)c2)S(C)(=O)=O)cc1Cl`, the NF-kB reporter in test [1] (setting [4]) worked out at 0.912 ± 0.096; in test [1] (agonist: LPS 0.1 ug/mL), 1.14 ± 0.12; in test [1] (agonist: MPLA […]), 0.886 ± 0.032. Also, the IRF reporter in test [2] (agonist: 3'3'-cGAMP 10 ug/mL) came to 0.857 ± 0.14; in test [2] (agonist: LPS 0.1 ug/mL), 0.973 ± 0.045; in test [2] (agonist: MPLA […]), 0.858 ± 0.079. Moreover, in test [3], the viability score is 1 (active).
Take `O=C(CSc1nc[nH]n1)NC(c1ccccc1)c1ccccc1`: the results for the NF-kB reporter in test [1] (setting [4]), in test [1] (agonist: LPS 0.1 ug/mL) and in test [1] (agonist: MPLA […]) were 0.77 ± 0.077, 0.86 ± 0.053 and 1.01 ± 0.088, respectively. The IRF reporter in test [2] (agonist: 3'3'-cGAMP 10 ug/mL) was found to be 0.51 ± 0.033; in test [2] (agonist: LPS 0.1 ug/mL) it was 1.33 ± 0.096; in test [2] (agonist: MPLA […]) it was 1.62 ± 0.17. Besides, the viability score in test [3] was 1.01 (active).
As to `COc1ccccc1OCCOCCOc1cccc(Br)c1`, the NF-kB reporter came to 0.883 ± 0.14 in test [1] (setting [4]), 1.05 ± 0.12 in test [1] (agonist: LPS 0.1 ug/mL) and 0.945 ± 0.087 in test [1] (agonist: MPLA […]). The IRF reporter in test [2] (agonist: 3'3'-cGAMP 10 ug/mL) stood at 1.05 ± 0.044; in test [2] (agonist: LPS 0.1 ug/mL) it was 1.27 ± 0.29; in test [2] (agonist: MPLA […]), 1.36 ± 0.24. Also, in test [3], the viability score is 0.802 (active).
`O=C(CCCCCN1C(=O)c2cccc3cccc(c23)C1=O)NCCCO`: the NF-kB reporter turned out to be 0.997 ± 0.08 in test [1] (setting [4]), 0.993 ± 0.064 in test [1] (agonist: LPS 0.1 ug/mL) and 0.919 ± 0.036 in test [1] (agonist: MPLA […]). In addition, the IRF reporter in test [2] (agonist: 3'3'-cGAMP 10 ug/mL) is 1.02 ± 0.14; in test [2] (agonist: LPS 0.1 ug/mL), 1.11 ± 0.053; in test [2] (agonist: MPLA […]) it was 1.08 ± 0.082. For the same molecule, the viability score in test [3] was 0.993 (active).
On to `CCN(Cc1ccncc1)C(=O)C(CO)c1ccccc1` (stereo unspecified), for which the NF-kB reporter in test [1] (setting [4]) worked out at 0.998 ± 0.087; in test [1] (agonist: LPS 0.1 ug/mL) it was 0.997 ± 0.11; in test [1] (agonist: MPLA […]) it was 1.04 ± 0.071. Further, the IRF reporter worked out at 0.972 ± 0.076 in test [2] (agonist: 3'3'-cGAMP 10 ug/mL), 0.954 ± 0.058 in test [2] (agonist: LPS 0.1 ug/mL) and 0.932 ± 0.08 in test [2] (agonist: MPLA […]). The viability score in test [3] is 1 (active).
Consider `CC(C)(C)N.CCCC(NC(C)C(=O)N1C(C(=O)O)CC2CCCCC21)C(=O)OCC` (stereo unspecified), for which the results for the NF-kB reporter in test [1] (setting [4]), in test [1] (agonist: LPS 0.1 ug/mL) and in test [1] (agonist: MPLA […]) were 0.927 ± 0.074, 0.864 ± 0.15 and 0.947 ± 0.094, respectively. Besides, the IRF reporter in test [2] (agonist: 3'3'-cGAMP 10 ug/mL) came to 0.996 ± 0.036; in test [2] (agonist: LPS 0.1 ug/mL), 1.21 ± 0.16; in test [2] (agonist: MPLA […]), 1.3 ± 0.18. In test [3], the viability score was 1.02 (active).
For `Nc1nnc(C(=O)O)[nH]1`, the NF-kB reporter was found to be 1.04 ± 0.083 in test [1] (setting [4]), 1.14 ± 0.08 in test [1] (agonist: LPS 0.1 ug/mL) and 1.03 ± 0.043 in test [1] (agonist: MPLA […]). Also, the IRF reporter in test [2] (agonist: 3'3'-cGAMP 10 ug/mL) was determined as 1.06 ± 0.2; in test [2] (agonist: LPS 0.1 ug/mL), 1.03 ± 0.1; in test [2] (agonist: MPLA […]) it was 1.23 ± 0.19. Further, the viability score in test [3] was 1 (active).
Take `O=C(O)CCn1c2c(c3ccccc31)C[C@H](NS(=O)(=O)c1ccc(F)cc1)CC2`: the NF-kB reporter in test [1] (setting [4]) worked out at 1.13 ± 0.27; in test [1] (agonist: LPS 0.1 ug/mL) it was 0.94 ± 0.061; in test [1] (agonist: MPLA […]) it was 0.947 ± 0.06. Further, the IRF reporter in test [2] (agonist: 3'3'-cGAMP 10 ug/mL) stood at 0.879 ± 0.072; in test [2] (agonist: LPS 0.1 ug/mL), 1.2 ± 0.29; in test [2] (agonist: MPLA […]), 1.1 ± 0.12. In test [3], the viability score is 1 (active).
Turning to `Cc1cnc(NC(=O)C2=C(O)c3ccccc3S(=O)(=O)N2C)s1`, the NF-kB reporter in test [1] (setting [4]) amounted to 1.24 ± 0.18; in test [1] (agonist: LPS 0.1 ug/mL) it was 1.06 ± 0.41; in test [1] (agonist: MPLA […]), 0.953 ± 0.066. Moreover, the IRF reporter is 0.927 ± 0.036 in test [2] (agonist: 3'3'-cGAMP 10 ug/mL), 1.15 ± 0.29 in test [2] (agonist: LPS 0.1 ug/mL) and 0.987 ± 0.089 in test [2] (agonist: MPLA […]). In addition, the viability score in test [3] is 1.01 (active).
As to `CCOc1ccc2c(c1)C(C)=CC(C)(C)N2` [Prestw-765], the NF-kB reporter in test [1] (setting [4]) was determined as 0.892 ± 0.098; in test [1] (agonist: LPS 0.1 ug/mL) it was 1.07 ± 0.055; in test [1] (agonist: MPLA […]), 1.11 ± 0.029. The IRF reporter in test [2] (agonist: 3'3'-cGAMP 10 ug/mL) amounted to 0.812 ± 0.065; in test [2] (agonist: LPS 0.1 ug/mL) it was 0.967 ± 0.052; in test [2] (agonist: MPLA […]), 0.997 ± 0.082. Moreover, in test [3], the viability score is 1 (active).
`CC1=NN(c2ccc(S(N)(=O)=O)cc2)C(=O)C1=Cc1ccc(N(C)C)cc1`: the NF-kB reporter came out at 1.02 ± 0.15 in test [1] (setting [4]), 0.967 ± 0.063 in test [1] (agonist: LPS 0.1 ug/mL) and 0.947 ± 0.04 in test [1] (agonist: MPLA […]). Also, the IRF reporter in test [2] (agonist: 3'3'-cGAMP 10 ug/mL) came out at 0.794 ± 0.2; in test [2] (agonist: LPS 0.1 ug/mL), 0.899 ± 0.052; in test [2] (agonist: MPLA […]), 0.892 ± 0.06. In addition, the viability score in test [3] was 1 (active).
Turning to `COc1cc2c(Nc3ccc(Br)cc3F)ncnc2cc1OCC1CCN(C)CC1`, the NF-kB reporter worked out at 0.825 ± 0.04 in test [1] (setting [4]), 1.01 ± 0.11 in test [1] (agonist: LPS 0.1 ug/mL) and 1.11 ± 0.094 in test [1] (agonist: MPLA […]). Also, the IRF reporter turned out to be 0.975 ± 0.048 in test [2] (agonist: 3'3'-cGAMP 10 ug/mL), 1.11 ± 0.17 in test [2] (agonist: LPS 0.1 ug/mL) and 1.29 ± 0.35 in test [2] (agonist: MPLA […]). Also, the viability score in test [3] was 0.91 (active).
